Test [1] can be described thus: Nuclear factor erythroid 2-related factor 2/antioxidant responsive element (Nrf2/ARE) small molecule agonists: qHTS cell viability counter screen in human keratinocytes (AID 1919968; active = well fitted curve in the direction sought with a large enough effect in the repeat runs; an effect the other way counts as inactive or inconclusive; also: nearly all actives have a fitted effect of over 55% in size; also: potency is read from the fitted curve at half-maximal effect). Summed up:
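In human HaCaT keratinocytes stably expressing an ARE-driven luciferase, compound exposure lasted 23 h at 37 C under 5% CO2. Viable cells are quantified with a protease-based fluorogenic reagent (CellTiter-Fluor) read 1 h after addition.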

Test [2] can be described thus: Nuclear factor erythroid 2-related factor 2/antioxidant responsive element (Nrf2/ARE) small molecule agonists: luciferase reporter gene qHTS assay in human keratinocytes (AID 1919969). Also: nearly all actives have a fitted effect of over 35% in size. Also: potency is read from the fitted curve at half-maximal effect.
In test [3] the target is Gonadotropin-releasing hormone receptor (Homo sapiens) (UniProt P30968). The test can be described thus: Human gonadotropin-releasing hormone receptor (GnRHR) small molecule agonists, calcium flux assay in GnRHR-HEK293 cells (AID 1920063). Also: nearly all actives have a fitted effect of over 35% in size. Also: potency is read from the fitted curve at half-maximal effect. Summed up:
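Intracellular calcium rise is the read-out: engineered human GnRHR HEK293 cells, dye-loaded, are exposed to DMSO-dissolved compounds and fluorescence at Ex/Em 480/540 is tracked for 3 min.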

Test [4] deals with KiSS-1 receptor (Homo sapiens) (UniProt Q969F8). Nature of the test: Human kisspeptin (KISS1R) small molecule agonists, calcium flux assay in KISS1R-HEK293 cells (AID 1920064; active = well fitted curve in the direction sought with a large enough effect in the repeat runs; an effect the other way counts as inactive or inconclusive). Summed up: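 Concentration-response testing used 15 concentrations in triplicate on human KISS1R-expressing HEK293 cells. Calcium-dependent fluorescence (Ex/Em 480/540) was followed kinetically for 3 min after compound transfer.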
Chain of KiSS-1 receptor (Homo sapiens) (Q969F8 whole entry, looked up): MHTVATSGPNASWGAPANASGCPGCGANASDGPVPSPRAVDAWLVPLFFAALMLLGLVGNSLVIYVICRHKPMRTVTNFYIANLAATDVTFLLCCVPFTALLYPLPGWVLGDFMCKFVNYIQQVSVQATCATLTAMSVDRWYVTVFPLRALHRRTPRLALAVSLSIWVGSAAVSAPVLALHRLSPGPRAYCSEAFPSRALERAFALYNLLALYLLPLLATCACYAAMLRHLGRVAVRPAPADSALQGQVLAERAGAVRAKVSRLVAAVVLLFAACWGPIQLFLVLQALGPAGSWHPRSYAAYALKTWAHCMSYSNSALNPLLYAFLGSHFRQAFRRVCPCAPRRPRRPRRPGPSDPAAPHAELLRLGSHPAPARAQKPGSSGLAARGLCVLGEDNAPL

Test [5] is described as follows: G protein-coupled receptor (GPCR) small molecule agonists, calcium flux assay: HEK293 wild type cell line counter screen (AID 1920065). Summed up: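 Fluorescence intensity signals activation. After overnight (18 h) culture and a 1 h calcium dye load at 37 C, compounds are added by pin tool and the plate read at 480/540 nm for 3 min in 1 s steps.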
The nature of test [6]: p53 small molecule agonists, cell-based qHTS assay with human liver microsomes (AID 1963577).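 Also: p53 response element beta-lactamase reporter cells with liver microsomes plus NADPH.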 Summed up: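 HLM-supplemented p53RE-bla reporter assay: 16 h compound exposure at 37 C, microsomes and NADPH each 0.5 mg/mL final, read by fluorescence intensity.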
Test [7] in a line: p53 small molecule agonists, cell-based qHTS assay with rat liver microsomes (AID 1963578). A digest of the protocol:
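Quantitative HTS of the Tox21 10K library: p53RE-bla cells, rat liver microsomes plus NADPH at 0.5 mg/mL final each, 16 h at 37 C, beta-lactamase fluorescence detection.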

The nature of test [8]: p53 small molecule agonists, cell-based qHTS assay with human liver microsomes: qHTS cell viability counter screen (AID 1963579). Also: nearly all actives have a fitted effect of over 45% in size. Also: potency is read from the fitted curve at half-maximal effect. A digest of the protocol: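 Viability of p53RE-bla cells is measured as CellTiter-Glo luminescence following a 16 h, 37 C incubation with compound, liver microsomes from human donors and NADPH.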
A short description of test [9]: p53 small molecule agonists, cell-based qHTS assay with rat liver microsomes: qHTS cell viability counter screen (AID 1963580). Also: nearly all actives have a fitted effect of over 45% in size. Also: potency is read from the fitted curve at half-maximal effect. A digest of the protocol: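 After the beta-lactamase ratio was read, CellTiter-Glo was added to the same wells and luminescence measured at 30 min; cells had been treated 16 h at 37 C with compounds, rat liver microsomes and NADPH (0.5 mg/mL final each).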

Test [10] is described as follows: p53 small molecule agonists, cell-based qHTS assay (AID 1963582; active = well fitted activation curve with a large enough effect in the signal ratio in the repeat runs, not every such curve was filed as active; the % refers to the signal ratio). Summed up: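 After plating, p53RE-bla cells sat 5 h in the incubator; compounds or DMSO vehicle were pinned in; a 16 h incubation at 37 C followed; FRET substrate was added and, 2 h later at RT, fluorescence was measured.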
For test [11], the target named is Beta-2 adrenergic receptor (Homo sapiens) (UniProt P07550). The test can be described thus: Adrenergic beta2 receptor (ADRB2) small molecule antagonists, cell-based qHTS assay (AID 1963592). Also: series mostly up to about 92 µM; nearly all actives have a fitted effect of over 50% in size. Summed up: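 Assay format: CHO-ADRB2 cells, 18-20hr seeding at 37C/5% CO2, then compound plus 1nM isoproterenol agonist mix for 0.5hr RT. Homogeneous time-resolved fluorescence cAMP detection after 1hr, expressed as 665/615 nm ratio.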
Chain of Beta-2 adrenergic receptor (Homo sapiens) (P07550 whole entry, looked up): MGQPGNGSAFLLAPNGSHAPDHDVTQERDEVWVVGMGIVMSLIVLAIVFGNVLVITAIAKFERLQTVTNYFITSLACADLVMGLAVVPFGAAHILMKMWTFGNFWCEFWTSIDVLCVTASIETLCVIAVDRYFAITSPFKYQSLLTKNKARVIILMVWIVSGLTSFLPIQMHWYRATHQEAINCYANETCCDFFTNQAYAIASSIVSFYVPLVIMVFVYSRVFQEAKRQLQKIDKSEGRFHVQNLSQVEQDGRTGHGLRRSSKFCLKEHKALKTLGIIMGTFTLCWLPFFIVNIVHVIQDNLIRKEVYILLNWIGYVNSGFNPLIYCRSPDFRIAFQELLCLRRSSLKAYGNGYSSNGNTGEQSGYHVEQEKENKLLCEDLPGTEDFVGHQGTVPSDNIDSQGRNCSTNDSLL

Test [12] addresses D(2) dopamine receptor (Homo sapiens) (UniProt P14416). The test can be described thus: Dopamine D2 receptor (DRD2) small molecule antagonists, cell-based qHTS assay (AID 1963595; active = well fitted inhibition curve with a large enough effect in the signal ratio in the repeat runs, with a control signal flat; the % refers to the signal ratio; also: potency is read from the fitted curve at half-maximal effect). Summed up:
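HEK293 cells stably expressing DRD2, preincubated with 0.1 mM Ro20-1724 and compounds 10 min, were stimulated with 200 nM NKH477 plus 12 nM quinpirole for 30 min at room temperature; cAMP measured by HTRF (665/620 nm).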

Test [13] addresses 5-hydroxytryptamine receptor 2A (Homo sapiens) (UniProt P28223). The test can be described thus: 5-hydroxytryptamine receptor 2A (HTR2A) small molecule antagonists, cell-based qHTS assay (AID 1963586). Also: nearly all actives have a fitted effect of over 45% in size. Summed up:
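CHO cells stably expressing human HTR2A were plated for 18 h at 37 C, then loaded with calcium dye for 1 h. Compounds were preincubated 5 min at room temperature before DOI (4 nM solution) was added. Kinetic fluorescence was read for 3 min.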

The target is the same in test [14]. The test can be described thus: 5-hydroxytryptamine receptor 2A (HTR2A) small molecule agonists, cell-based qHTS assay (AID 1963587). Also: nearly all actives have a fitted effect of over 30% in size. Summed up: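 CHO cells stably expressing human HTR2A, plated 18 h, loaded with calcium dye 1 h at 37 C. Agonist mode: compounds added and intracellular calcium fluorescence recorded kinetically for 2 min at 1 sec intervals.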
Test [15] concerns the target Muscarinic acetylcholine receptor M1 (Homo sapiens) (UniProt P11229). Nature of the test: Cholinergic receptor muscarinic 1 (CHRM1) small molecule antagonists, cell-based qHTS assay (AID 1963588). Also: nearly all actives have a fitted effect of over 40% in size. Also: potency is read from the fitted curve at half-maximal effect. A digest of the protocol: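 Compounds were tested at 15 concentrations in three independent runs. Dye-loaded CHRM1-CHO cells were exposed 5 min at room temperature before stimulation by acetylcholine added at 50nM. Intracellular calcium was read kinetically on FDSS for 3 min.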

Test [16] has the same target. The test can be described thus: Cholinergic receptor muscarinic 1 (CHRM1) small molecule agonists, cell-based qHTS assay (AID 1963589). Also: nearly all actives have a fitted effect of over 35% in size. A digest of the protocol:
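Fluorescent calcium dye reports M1 activation in stably transfected CHO cells. Compounds, 15 concentrations, added after 1 h dye loading at 37 C; kinetic reading at 1 sec intervals.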

Test [17] is described as follows: cAMP Responsive Elements (CRE) small molecule agonists, cell-based qHTS assay (AID 1963590). Summed up: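 Compound exposure lasted 3 h at 37 C/5% CO2 in CRE-bla HEK 293T cells grown in assay medium with 10% dialyzed FBS and 25 mM HEPES. Reporter signal came from LiveBLAzer B/G FRET substrate, 2 h, room temperature.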
A short description of test [18]: cAMP Responsive Elements (CRE) small molecule antagonists, cell-based qHTS assay (AID 1963591; active = well fitted inhibition curve with a large enough effect in the signal ratio in the repeat runs, not every such curve was filed as active; the % refers to the signal ratio). A digest of the protocol: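 Stimulation used NKH477 at a final 0.25 uM for 3 h in compound-treated CRE-bla HEK293T cells, seeded 18 h beforehand. Reporter activity was measured with LiveBLAzer B/G FRET substrate after 2 h at room temperature.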
Test [19] deals with D(2) dopamine receptor (Homo sapiens) (UniProt P14416). Nature of the test: Dopamine D2 receptor (DRD2) small molecule agonists, cell-based qHTS assay (AID 1963594). Also: nearly all actives have a fitted effect of over 35% in size. Summed up:
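HEK293 cells stably expressing human DRD2, pre-treated with PDE inhibitor Ro20-1724 (0.1 mM final) and compound 10 min at room temperature, then stimulated with NKH477 (200nM […]) for 30 min. cAMP read by HTRF (665/620 nm).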

Values without a mark were called inactive. Inconclusive results are not listed. Activity calls are given as the source filed them. Unless noted, calls follow the shape of the full dose curve.

Chain of Muscarinic acetylcholine receptor M1 (Homo sapiens) (P11229 whole entry, looked up): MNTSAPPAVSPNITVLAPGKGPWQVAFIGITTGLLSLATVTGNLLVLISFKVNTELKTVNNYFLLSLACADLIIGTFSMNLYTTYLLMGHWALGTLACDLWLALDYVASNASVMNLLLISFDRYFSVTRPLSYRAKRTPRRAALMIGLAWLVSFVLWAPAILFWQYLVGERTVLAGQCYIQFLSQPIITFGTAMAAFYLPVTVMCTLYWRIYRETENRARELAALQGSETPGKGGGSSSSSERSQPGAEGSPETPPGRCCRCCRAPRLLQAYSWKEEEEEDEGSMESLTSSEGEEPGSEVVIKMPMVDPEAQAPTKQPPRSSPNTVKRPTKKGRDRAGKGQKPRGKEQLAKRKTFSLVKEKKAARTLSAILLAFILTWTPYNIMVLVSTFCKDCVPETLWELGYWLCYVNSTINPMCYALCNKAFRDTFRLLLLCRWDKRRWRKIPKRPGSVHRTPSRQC
Chain of Gonadotropin-releasing hormone receptor (Homo sapiens) (P30968 whole entry, looked up): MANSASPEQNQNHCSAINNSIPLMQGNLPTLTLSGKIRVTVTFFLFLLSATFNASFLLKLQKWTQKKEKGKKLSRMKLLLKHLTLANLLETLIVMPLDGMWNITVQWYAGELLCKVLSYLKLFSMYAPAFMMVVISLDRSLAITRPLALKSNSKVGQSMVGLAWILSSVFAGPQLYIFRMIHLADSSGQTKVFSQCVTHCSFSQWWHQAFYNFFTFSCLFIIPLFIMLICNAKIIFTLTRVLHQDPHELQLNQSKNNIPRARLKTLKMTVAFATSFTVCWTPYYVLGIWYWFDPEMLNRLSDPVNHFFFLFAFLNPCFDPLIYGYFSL
Chain of 5-hydroxytryptamine receptor 2A (Homo sapiens) (P28223 whole entry, looked up): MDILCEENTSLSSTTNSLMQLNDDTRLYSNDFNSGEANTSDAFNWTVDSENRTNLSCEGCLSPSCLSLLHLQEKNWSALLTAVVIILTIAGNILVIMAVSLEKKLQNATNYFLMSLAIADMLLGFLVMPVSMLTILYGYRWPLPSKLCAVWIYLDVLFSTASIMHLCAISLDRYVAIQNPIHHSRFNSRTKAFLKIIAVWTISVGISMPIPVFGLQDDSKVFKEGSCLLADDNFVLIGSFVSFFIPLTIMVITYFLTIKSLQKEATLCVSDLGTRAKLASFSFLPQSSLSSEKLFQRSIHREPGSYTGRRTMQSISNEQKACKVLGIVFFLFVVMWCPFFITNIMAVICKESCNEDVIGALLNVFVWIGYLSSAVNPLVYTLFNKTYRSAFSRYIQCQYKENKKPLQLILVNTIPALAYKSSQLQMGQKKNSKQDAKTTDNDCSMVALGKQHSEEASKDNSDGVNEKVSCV
Chain of D(2) dopamine receptor (Homo sapiens) (P14416 whole entry, looked up): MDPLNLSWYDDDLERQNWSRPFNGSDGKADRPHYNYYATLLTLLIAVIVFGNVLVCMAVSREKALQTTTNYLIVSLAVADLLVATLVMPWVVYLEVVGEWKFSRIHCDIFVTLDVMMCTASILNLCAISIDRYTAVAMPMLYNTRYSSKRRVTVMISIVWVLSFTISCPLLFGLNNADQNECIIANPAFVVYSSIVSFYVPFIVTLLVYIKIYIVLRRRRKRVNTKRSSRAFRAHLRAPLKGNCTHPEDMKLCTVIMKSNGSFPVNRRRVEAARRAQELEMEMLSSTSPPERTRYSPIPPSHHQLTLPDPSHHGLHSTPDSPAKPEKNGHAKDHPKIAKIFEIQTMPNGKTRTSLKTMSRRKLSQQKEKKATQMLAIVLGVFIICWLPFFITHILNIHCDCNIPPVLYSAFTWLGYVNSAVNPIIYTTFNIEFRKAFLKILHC

As to `CCCN1C[C@H](CSC)C[C@@H]2c3cccc4[nH]cc(c34)C[C@H]21`, the Potency entry in [1], in test [2], in test [3], in [6], in test [7] and in test [8] was “inactive” in each case. The Potency result in test [9], in [10], in test [11] and in test [12] was “inactive” in each case. Besides, the result in test [4] and in [5] was inactive.

As to `Oc1cc2ccccc2cc1O`, the Potency result in [1], in test [2], in [3], in test [6], in test [7] and in [8] was “inactive” in each case. For the same compound, the Potency entry in test [9], in test [13], in test [14], in test [15], in test [16] and in [17] was “inactive” throughout. Besides, the Potency entry in test [18], in test [11], in [19] and in test [12] was “inactive” in each case. For the same compound, the outcome in [4] and in test [5] was inactive.

As for `CNc1ccc(O)cc1`, the Potency is 54.4 µM (active) in test [1], 24.3 µM (active) in test [2] and 25.7 µM (active) in test [8]. In addition, the Potency result in test [3], in test [6], in [7], in [9], in [14] and in test [16] was “inactive” throughout. In addition, the result in test [4] and in test [5] was inactive.

In the case of `O=C(O)Cn1c(C(=O)Nc2nc(-c3ccccc3Cl)cs2)cc2ccccc21`, the Potency result in test [1], in test [6], in test [7], in test [8], in [9] and in test [13] was “inactive” each time. The Potency entry in test [14], in [15], in test [16], in test [11] and in test [12] was “inactive” each time. Moreover, the Potency in test [2] is 15 µM (active); in test [3], 3.38 µM (active). Moreover, the outcome in test [4] and in [5] was inactive.

On to `CN1CN(C)CN(C)C1`, for which the Potency result in test [1], in [2], in test [3], in test [6], in test [7] and in test [8] was “inactive” in each case. The Potency result in test [9], in test [13], in test [14], in test [15], in [16] and in test [17] was “inactive” throughout. In addition, the Potency result in test [18], in test [11], in [19] and in [12] was “inactive” each time. The result in [4] and in [5] was inactive.

For the compound `O[C@@H](COc1cccc2ncccc12)CN1CCN(C2c3ccccc3[C@@H]3[C@H](c4ccccc42)C3(F)F)CC1` (stereo not given in full), the Potency result in test [1], in test [2], in [3], in [6], in [7] and in [8] was “inactive” each time. For the same compound, the Potency result in [9], in [14], in [16], in test [11], in test [19] and in test [12] was “inactive” in each case. Further, the outcome in test [4] and in test [5] was inactive. In test [15], the Potency is 3.65 µM (active).

On to `CCCCCCCCCCCCc1ccc(O)cc1`, for which the Potency is 27.3 µM (active) in test [1], 40.8 µM (active) in test [9] and 61.1 µM (active) in [12]. Also, the Potency result in test [2], in [3], in test [6], in test [7], in [8] and in test [13] was “inactive” in each case. Moreover, the Potency result in [14] and in test [19] was “inactive” in each case. Besides, the result in test [4] and in [5] was inactive.

Turning to `CCC(=O)O[C@]1(C(=O)CCl)[C@@H](C)C[C@H]2[C@@H]3CCC4=CC(=O)C=C[C@]4(C)[C@@]3(F)[C@@H](O)C[C@@]21C`, the Potency result in test [1], in test [2], in [3], in test [6], in test [7] and in test [8] was “inactive” in each case. Moreover, the Potency entry in test [9], in [10], in test [11] and in test [19] was “inactive” throughout. Moreover, the result in [4] and in [5] was inactive.

As to `CCCCCCCCOc1ccc(C(=O)O)cc1`, the Potency result in test [1], in test [3], in [6], in test [7], in test [8] and in [9] was “inactive” in each case. Further, the Potency result in test [14], in test [15], in [16], in test [18], in test [11] and in [19] was “inactive” in each case. Moreover, the Potency result in [12] is “inactive”. Besides, the Potency in [2] was 60.4 µM (active). In addition, the result in test [4] and in test [5] was inactive.
